Measurements published in the supplement of paper PMC6411743.
± gives the standard deviation of the averaged measurements. Targets with the largest changes are over-represented here; the source holds about 6,500 in all.

What follows are targets tested with Nc1ncnc2c1ncn2[C@@H]1O[C@H](COP(=O)(O)OP(=O)(O)OP(=O)(O)O)[C@@H](O)[C@H]1O [adenosine triphosphate] (assay: NP40-soluble protein abundance relative to vehicle (solubility fold change) (ratio); higher = more soluble protein in presence of ATP). Settings: concentration: 1mM.
Method in brief: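 In three independent experiments, Jurkat crude lysate made by Dounce homogenisation was treated for 10 min at room temperature and then 3 min at 37 °C with eight concentrations ranging from 0.1 to 10 mM. It was then solubilised with 0.8% NP40 plus benzonase for 60 min at 4 °C and ultracentrifuged. The supernatant was TMT-labelled for LC-MS/MS, and each value is the fold change against the detergent-processed vehicle for the same replicate, using vsn-normalised intensities.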

Sequence of UniProt B0I1T2 (B0I1T2 whole entry): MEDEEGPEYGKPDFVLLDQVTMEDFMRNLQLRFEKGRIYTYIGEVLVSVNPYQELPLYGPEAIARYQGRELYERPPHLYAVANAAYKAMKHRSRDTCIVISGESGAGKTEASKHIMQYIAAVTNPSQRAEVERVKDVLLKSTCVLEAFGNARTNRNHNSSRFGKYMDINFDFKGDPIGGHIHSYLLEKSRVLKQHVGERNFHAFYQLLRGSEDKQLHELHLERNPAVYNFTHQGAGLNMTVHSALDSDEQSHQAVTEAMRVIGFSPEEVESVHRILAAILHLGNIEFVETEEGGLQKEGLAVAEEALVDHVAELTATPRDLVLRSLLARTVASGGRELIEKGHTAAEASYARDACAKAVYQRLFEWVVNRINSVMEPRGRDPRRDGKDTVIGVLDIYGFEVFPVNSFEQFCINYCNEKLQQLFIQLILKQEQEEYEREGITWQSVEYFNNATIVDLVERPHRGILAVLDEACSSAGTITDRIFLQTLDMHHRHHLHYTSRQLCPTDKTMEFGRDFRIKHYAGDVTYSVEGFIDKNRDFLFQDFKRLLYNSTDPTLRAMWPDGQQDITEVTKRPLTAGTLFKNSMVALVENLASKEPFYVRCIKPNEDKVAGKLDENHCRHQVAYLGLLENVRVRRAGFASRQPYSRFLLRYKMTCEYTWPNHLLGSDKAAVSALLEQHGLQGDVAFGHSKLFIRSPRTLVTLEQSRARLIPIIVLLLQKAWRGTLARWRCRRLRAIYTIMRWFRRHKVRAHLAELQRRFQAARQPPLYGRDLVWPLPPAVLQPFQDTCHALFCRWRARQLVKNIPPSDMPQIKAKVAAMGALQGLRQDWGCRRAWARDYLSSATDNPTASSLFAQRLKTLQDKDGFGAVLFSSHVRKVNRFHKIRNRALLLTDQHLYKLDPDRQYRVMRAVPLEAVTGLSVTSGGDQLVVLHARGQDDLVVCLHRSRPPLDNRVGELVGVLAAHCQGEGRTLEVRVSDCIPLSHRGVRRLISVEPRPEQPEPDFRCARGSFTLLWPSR
Sequence of UniProt O75955 (O75955 whole entry, one chain of several): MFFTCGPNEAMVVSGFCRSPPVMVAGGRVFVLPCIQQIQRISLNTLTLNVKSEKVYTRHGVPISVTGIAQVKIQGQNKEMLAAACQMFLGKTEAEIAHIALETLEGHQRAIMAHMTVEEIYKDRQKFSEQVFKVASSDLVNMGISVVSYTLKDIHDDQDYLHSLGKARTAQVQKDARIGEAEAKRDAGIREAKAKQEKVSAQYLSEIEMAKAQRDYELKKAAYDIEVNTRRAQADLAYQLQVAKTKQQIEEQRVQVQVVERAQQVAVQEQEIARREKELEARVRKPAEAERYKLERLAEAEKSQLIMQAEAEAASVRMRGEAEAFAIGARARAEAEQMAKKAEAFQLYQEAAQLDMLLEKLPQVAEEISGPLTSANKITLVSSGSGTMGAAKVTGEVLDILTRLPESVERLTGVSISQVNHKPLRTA
Sequence of UniProt P78549 (P78549 whole entry, one chain of several): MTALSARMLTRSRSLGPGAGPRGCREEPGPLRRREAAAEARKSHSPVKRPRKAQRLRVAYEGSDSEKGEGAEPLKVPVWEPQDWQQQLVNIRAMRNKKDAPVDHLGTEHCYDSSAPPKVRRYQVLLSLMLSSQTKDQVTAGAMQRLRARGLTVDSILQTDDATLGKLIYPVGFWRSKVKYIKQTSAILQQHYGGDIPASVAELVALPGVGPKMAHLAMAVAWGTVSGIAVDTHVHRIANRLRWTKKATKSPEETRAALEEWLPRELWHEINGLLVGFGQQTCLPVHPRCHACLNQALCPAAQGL
Sequence of UniProt Q9BXS9 (Q9BXS9 whole entry, one chain of several): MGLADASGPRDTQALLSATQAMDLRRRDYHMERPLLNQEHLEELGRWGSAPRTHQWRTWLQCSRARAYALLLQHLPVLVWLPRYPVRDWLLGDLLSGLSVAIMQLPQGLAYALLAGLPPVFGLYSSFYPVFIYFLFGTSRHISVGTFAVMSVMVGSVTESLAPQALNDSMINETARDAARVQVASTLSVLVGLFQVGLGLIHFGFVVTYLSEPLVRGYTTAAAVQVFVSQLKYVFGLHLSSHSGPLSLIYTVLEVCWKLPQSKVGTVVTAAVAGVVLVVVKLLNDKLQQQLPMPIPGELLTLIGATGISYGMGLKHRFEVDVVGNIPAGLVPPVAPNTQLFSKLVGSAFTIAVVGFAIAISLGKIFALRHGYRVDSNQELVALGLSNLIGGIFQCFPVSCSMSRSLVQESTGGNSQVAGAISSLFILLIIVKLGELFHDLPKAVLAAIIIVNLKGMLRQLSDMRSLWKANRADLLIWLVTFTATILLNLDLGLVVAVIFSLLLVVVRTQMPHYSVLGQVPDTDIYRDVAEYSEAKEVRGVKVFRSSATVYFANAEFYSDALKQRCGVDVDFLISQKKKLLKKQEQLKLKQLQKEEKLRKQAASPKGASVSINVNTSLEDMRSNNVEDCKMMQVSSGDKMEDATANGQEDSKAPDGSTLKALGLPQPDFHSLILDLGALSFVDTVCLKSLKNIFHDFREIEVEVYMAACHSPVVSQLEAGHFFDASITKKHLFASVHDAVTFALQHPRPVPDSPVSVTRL
Sequence of UniProt Q96F10 (Q96F10 whole entry, one chain of several): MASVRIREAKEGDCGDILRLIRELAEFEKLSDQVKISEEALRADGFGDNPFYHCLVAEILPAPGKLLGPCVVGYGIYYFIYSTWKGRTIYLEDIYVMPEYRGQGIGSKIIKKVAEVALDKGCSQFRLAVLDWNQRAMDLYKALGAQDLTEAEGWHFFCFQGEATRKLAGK
Sequence of UniProt P49821 (P49821 whole entry, one chain of several): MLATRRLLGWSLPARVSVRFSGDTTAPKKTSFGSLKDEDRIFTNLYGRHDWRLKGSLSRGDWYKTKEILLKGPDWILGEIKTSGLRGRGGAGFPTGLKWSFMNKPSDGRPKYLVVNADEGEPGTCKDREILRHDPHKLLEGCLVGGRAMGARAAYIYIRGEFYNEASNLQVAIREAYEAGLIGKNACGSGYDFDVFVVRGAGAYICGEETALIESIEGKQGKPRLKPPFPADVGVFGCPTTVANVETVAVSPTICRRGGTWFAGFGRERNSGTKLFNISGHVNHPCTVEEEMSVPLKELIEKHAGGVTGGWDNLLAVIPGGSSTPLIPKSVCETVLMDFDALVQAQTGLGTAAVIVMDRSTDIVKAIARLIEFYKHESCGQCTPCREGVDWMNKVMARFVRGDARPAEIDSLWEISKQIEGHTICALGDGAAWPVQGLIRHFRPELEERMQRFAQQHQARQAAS
Sequence of UniProt O00232 (O00232 whole entry): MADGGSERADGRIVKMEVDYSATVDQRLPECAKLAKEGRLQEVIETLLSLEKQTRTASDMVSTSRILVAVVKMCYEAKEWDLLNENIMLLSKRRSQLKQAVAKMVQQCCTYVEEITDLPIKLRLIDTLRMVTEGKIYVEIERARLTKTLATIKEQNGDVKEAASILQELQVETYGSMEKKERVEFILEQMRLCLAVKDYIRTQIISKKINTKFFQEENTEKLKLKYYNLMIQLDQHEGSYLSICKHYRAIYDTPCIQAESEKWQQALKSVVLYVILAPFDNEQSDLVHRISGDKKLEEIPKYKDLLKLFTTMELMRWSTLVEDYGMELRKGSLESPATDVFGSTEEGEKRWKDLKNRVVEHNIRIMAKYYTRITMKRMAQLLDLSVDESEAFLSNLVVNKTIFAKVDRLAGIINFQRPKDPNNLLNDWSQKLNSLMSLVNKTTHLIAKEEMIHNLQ
Sequence of UniProt Q96DH6 (Q96DH6 whole entry, one chain of several): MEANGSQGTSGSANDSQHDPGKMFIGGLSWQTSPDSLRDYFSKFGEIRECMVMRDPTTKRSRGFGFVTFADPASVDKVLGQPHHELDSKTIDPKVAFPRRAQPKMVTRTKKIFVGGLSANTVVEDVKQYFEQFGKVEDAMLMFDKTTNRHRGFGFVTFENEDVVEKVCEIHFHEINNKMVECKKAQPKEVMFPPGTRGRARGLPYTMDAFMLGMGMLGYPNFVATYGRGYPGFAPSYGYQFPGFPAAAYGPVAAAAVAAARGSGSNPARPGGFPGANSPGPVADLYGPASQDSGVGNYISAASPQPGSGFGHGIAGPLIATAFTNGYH
Sequence of UniProt P20839 (P20839 whole entry, looked up, one chain of several): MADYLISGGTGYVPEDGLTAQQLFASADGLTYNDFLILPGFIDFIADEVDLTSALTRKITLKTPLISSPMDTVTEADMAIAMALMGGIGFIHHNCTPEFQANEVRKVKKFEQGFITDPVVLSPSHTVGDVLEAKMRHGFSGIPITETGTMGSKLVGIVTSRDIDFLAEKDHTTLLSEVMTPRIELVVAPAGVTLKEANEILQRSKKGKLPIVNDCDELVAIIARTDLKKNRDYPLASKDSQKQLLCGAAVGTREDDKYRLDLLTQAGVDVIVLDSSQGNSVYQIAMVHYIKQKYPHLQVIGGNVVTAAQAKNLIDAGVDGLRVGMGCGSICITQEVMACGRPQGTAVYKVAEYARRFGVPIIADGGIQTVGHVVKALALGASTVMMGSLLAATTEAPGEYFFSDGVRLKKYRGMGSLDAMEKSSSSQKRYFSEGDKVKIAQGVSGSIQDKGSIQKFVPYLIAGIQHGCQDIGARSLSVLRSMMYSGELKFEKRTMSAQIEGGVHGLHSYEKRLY
Sequence of UniProt Q6P1N9 (Q6P1N9 whole entry, one chain of several): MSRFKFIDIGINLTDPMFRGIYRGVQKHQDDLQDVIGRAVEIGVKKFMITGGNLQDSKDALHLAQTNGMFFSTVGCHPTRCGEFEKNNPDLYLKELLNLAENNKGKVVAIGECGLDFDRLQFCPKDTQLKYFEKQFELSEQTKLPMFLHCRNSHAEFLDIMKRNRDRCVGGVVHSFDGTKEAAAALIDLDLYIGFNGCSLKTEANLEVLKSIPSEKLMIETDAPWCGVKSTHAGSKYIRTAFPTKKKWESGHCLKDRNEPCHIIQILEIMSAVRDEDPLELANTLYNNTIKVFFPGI
Sequence of UniProt O43809 (O43809 whole entry): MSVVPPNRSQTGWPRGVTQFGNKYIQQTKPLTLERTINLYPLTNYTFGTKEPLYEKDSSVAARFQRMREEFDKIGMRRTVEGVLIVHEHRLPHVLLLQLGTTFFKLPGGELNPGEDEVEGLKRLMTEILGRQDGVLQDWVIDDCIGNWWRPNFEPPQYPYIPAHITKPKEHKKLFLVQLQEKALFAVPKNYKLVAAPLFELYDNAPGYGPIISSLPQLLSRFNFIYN

In order of rising NP40-soluble protein abundance:
1. J3KQ34|Q9H9Q2 (UniProt Q9H9Q2)  0.89 ± 0.097
2. G3XAC1|Q9BXS9|Q9BXS9-3|Q9BXS9-7|A0A0C4DFT5|Q9BXS9-4|Q9BXS9-5 (UniProt Q9BXS9)  0.909 ± 0.018
3. PSMD12 (UniProt O00232)  0.938 ± 0.063
4. MAN2B1 (UniProt O00754)  0.94 ± 0.027
5. I3L2M1|J3KNL2|Q8WYJ6 (UniProt Q8WYJ6)  0.941 ± 0.031
6. A0A087X176|Q6ZRP7 (UniProt Q6ZRP7)  0.958 ± 0.057
7. J3QTA6|Q9BRQ6 (UniProt Q9BRQ6)  0.958 ± 0.12
8. SETD1A (UniProt O15047)  0.962 ± 0.038
9. H0YM92|J3KMZ9|P01130|P01130-5|H0YMD1|P01130-4 (UniProt P01130)  0.962 ± 0.026
10. H3BUX2|J3KNF8|O43169 (UniProt O43169)  0.964 ± 0.19
11. E9PL53|J3KND1 (UniProt Q96ER3)  0.966 ± 0.034
12. A0A0C4DGB9|Q9H2U2 (UniProt Q9H2U2)  0.971 ± 0.022
13. UniProt O14776|O14776-2  0.972 ± 0.011
14. I3L0W4|Q96F10 (UniProt Q96F10)  0.98 ± 0.13
15. UniProt O43865  0.982 ± 0.1
16. F5H527|Q76I76 (UniProt Q76I76)  0.984 ± 0.012
17. G3V0I5|P49821|P49821-2 (UniProt P49821)  0.986 ± 0.025
18. M0QZM1|M0R019|P52272|P52272-2 (UniProt P52272)  0.988 ± 0.037
19. E5RG17|Q6P1N9 (UniProt Q6P1N9)  0.989 ± 0.02
20. C9J381|P20839|P20839-2|P20839-3|P20839-4|P20839-5|P20839-6|P20839-7 (UniProt P20839)  0.999 ± 0.049
21. M0R042|P04350 (UniProt P04350)  1.01 ± 0.089
22. G5E9V5|G5E9W7|P82650 (UniProt P82650)  1.01 ± 0.046
23. B4DHE8|Q96DH6 (UniProt Q96DH6)  1.02 ± 0.045
24. A2ABJ5|O75955|A0A140T9R1 (UniProt O75955)  1.03 ± 0.047
25. K7ELH7|K7ENE2|Q8IVV7 (UniProt Q8IVV7)  1.04 ± 0.13
26. F6S7C4|Q8NEM7|Q8NEM7-2|Q8NEM7-3|R4GND2 (UniProt Q8NEM7)  1.09 ± 0.12
27. B0QY89|Q9Y262 (UniProt Q9Y262)  1.09 ± 0.093
28. H3BSH7|Q969X6|Q969X6-3 (UniProt Q969X6)  1.1 ± 0.14
29. H3BPD5|P78549|P78549-2|P78549-3 (UniProt P78549)  1.12 ± 0.16
30. E9PEN0|Q8WYH8|Q8WYH8-2 (UniProt Q8WYH8)  1.15 ± 0.2
31. B1AKN5|B1AKN7|B1AKN8|Q12857|Q12857-3|Q12857-4|B1AKN6|S4R3K4|Q12857-2 (UniProt Q12857)  1.22 ± 0.072
32. DHX15 (UniProt O43143)  1.25 ± 0.079
33. J3KP06|Q8WWI1|Q8WWI1-2|Q8WWI1-3|Q8WWI1-4 (UniProt Q8WWI1)  1.31 ± 0.026
34. G3XAG1|Q96ME7|Q96ME7-3 (UniProt Q96ME7)  1.34 ± 0.038
35. NUDT21 (UniProt O43809)  1.95 ± 0.11
36. MYO1G (UniProt B0I1T2)  3.09 ± 0.27

Same assay, conditions: concentration: 2mM

In order of falling NP40-soluble protein abundance:
1. MYO1G (UniProt B0I1T2)  3.32 ± 0.48
2. NUDT21 (UniProt O43809)  2.06 ± 0.064
3. G3XAG1|Q96ME7|Q96ME7-3 (UniProt Q96ME7)  1.407 ± 0.0052
4. J3KP06|Q8WWI1|Q8WWI1-2|Q8WWI1-3|Q8WWI1-4 (UniProt Q8WWI1)  1.41 ± 0.07
5. E9PEN0|Q8WYH8|Q8WYH8-2 (UniProt Q8WYH8)  1.3 ± 0.29
6. B0QY89|Q9Y262 (UniProt Q9Y262)  1.25 ± 0.15
7. DHX15 (UniProt O43143)  1.24 ± 0.071
8. H3BSH7|Q969X6|Q969X6-3 (UniProt Q969X6)  1.21 ± 0.03
9. H3BPD5|P78549|P78549-2|P78549-3 (UniProt P78549)  1.2 ± 0.029
10. F6S7C4|Q8NEM7|Q8NEM7-2|Q8NEM7-3|R4GND2 (UniProt Q8NEM7)  1.15 ± 0.1
11. B1AKN5|B1AKN7|B1AKN8|Q12857|Q12857-3|Q12857-4|B1AKN6|S4R3K4|Q12857-2 (UniProt Q12857)  1.08 ± 0.11
12. B4DHE8|Q96DH6 (UniProt Q96DH6)  1.02 ± 0.058
13. F5H527|Q76I76 (UniProt Q76I76)  1 ± 0.016
14. M0QZM1|M0R019|P52272|P52272-2 (UniProt P52272)  0.999 ± 0.016
15. A0A087X176|Q6ZRP7 (UniProt Q6ZRP7)  0.983 ± 0.011
16. K7ELH7|K7ENE2|Q8IVV7 (UniProt Q8IVV7)  0.979 ± 0.11
17. H0YM92|J3KMZ9|P01130|P01130-5|H0YMD1|P01130-4 (UniProt P01130)  0.977 ± 0.016
18. E5RG17|Q6P1N9 (UniProt Q6P1N9)  0.974 ± 0.013
19. UniProt O14776|O14776-2  0.9735 ± 0.0036
20. E9PL53|J3KND1 (UniProt Q96ER3)  0.9715 ± 0.0057
21. SETD1A (UniProt O15047)  0.97 ± 0.018
22. A0A0C4DGB9|Q9H2U2 (UniProt Q9H2U2)  0.97 ± 0.029
23. C9J381|P20839|P20839-2|P20839-3|P20839-4|P20839-5|P20839-6|P20839-7 (UniProt P20839)  0.9672 ± 0.0062
24. UniProt O43865  0.965 ± 0.063
25. M0R042|P04350 (UniProt P04350)  0.962 ± 0.037
26. G3V0I5|P49821|P49821-2 (UniProt P49821)  0.96 ± 0.02
27. A2ABJ5|O75955|A0A140T9R1 (UniProt O75955)  0.948 ± 0.029
28. MAN2B1 (UniProt O00754)  0.948 ± 0.017
29. I3L2M1|J3KNL2|Q8WYJ6 (UniProt Q8WYJ6)  0.945 ± 0.017
30. G5E9V5|G5E9W7|P82650 (UniProt P82650)  0.938 ± 0.079
31. I3L0W4|Q96F10 (UniProt Q96F10)  0.932 ± 0.07
32. J3QTA6|Q9BRQ6 (UniProt Q9BRQ6)  0.921 ± 0.073
33. PSMD12 (UniProt O00232)  0.894 ± 0.035
34. G3XAC1|Q9BXS9|Q9BXS9-3|Q9BXS9-7|A0A0C4DFT5|Q9BXS9-4|Q9BXS9-5 (UniProt Q9BXS9)  0.891 ± 0.037
35. J3KQ34|Q9H9Q2 (UniProt Q9H9Q2)  0.87 ± 0.04
36. H3BUX2|J3KNF8|O43169 (UniProt O43169)  0.854 ± 0.08
